In test [1] the target is Lysosomal acid glucosylceramidase (Homo sapiens) (UniProt P04062). Kind of test: Glucocerebrosidase-p2 (AID 348; in the data active = potency below about 10 µM; note: potency is the fitted concentration of half-maximal effect). The conditions noted are these: purified GBA, blue fluorogenic substrate, 40 min. The method, boiled down:
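Compounds titrated from 0.6 nM upwards against 0.2 nM enzyme in pH 5.9 citric acid/KH2PO4, taurocholate, tween-20; blue fluorogenic substrate 80 uM, 40 min room temperature, stopped and read Ex 365/Em 440 for AC50.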

The nature of test [2]: AP1 Signaling Pathway (AID 357; active = well fitted curve in either direction with a large enough effect, not every such curve was filed as active;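 note: ME-180 reporter cells stimulated with EGF at its EC50 level; % is set by controls: 0 for no effect and ±100 for the full control effect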). The conditions noted are these: ME-180 AP-1-bla reporter, EGF-induced, beta-lactamase ratio, 5 h; at 7.69 µM (top of the series) unless noted. The procedure, abridged:
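Read-out was the 460nm/530nm emission ratio (excitation 405nm) after CCF4 loading for 2.5 hours at room temperature. Cells carried an AP-1-driven beta-lactamase reporter, were stimulated with EC50 EGF plus compound for 5 hours, and AC50 values came from titrations.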

The target of test [3] is Cytochrome P450 1A2 (Homo sapiens) (UniProt P05177). Kind of test: p450-cyp1a2 (AID 410; calls by dose curve; note: potency is the fitted concentration of half-maximal effect;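 for activity change, negative = inhibition: -100% = full effect of reference inhibitor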). As to conditions: recombinant CYP1A2, luciferin-ME demethylation, luminescence; series mostly up to 57 µM. The method, boiled down: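 Inhibition was calculated relative to 57 uM furafylline (full inhibition). The reaction used human CYP1A2 at 20nM with Luciferin-ME at its Km, 100uM, driven by an NADPH-regenerating system for 60 min at room temperature.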

The nature of test [4]: NFAT Signaling Pathway (AID 444; active = well fitted curve in either direction with a large enough effect, not every such curve was filed as active;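 note: carbachol stimulus at about its EC50 of 1 µM final; % is set by controls: 0 for no effect and ±100 for the full control effect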). As to conditions: Jurkat NFAT-bla M1, carbachol, beta-lactamase ratio, 5 h; at 7.69 µM (top of the series) unless noted. The procedure, abridged: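 Jurkat cells with NFAT-driven β-lactamase reporter and co-expressed M1 receptor, stimulated with carbachol (final 1 uM, ~EC50), compound titration, 5 h at 37 °C. CCF4 loaded 1 h at RT; 460/530 nm ratio gave %activity and AC50.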

Test [5] in a line: Stat Signaling Pathway (AID 446; active = well fitted curve in either direction with a large enough effect, not every such curve was filed as active;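 note: ME-180 cervical cancer cells given 40 pM IL-6 alongside compound; SIE-controlled beta-lactamase reporter measured as 460/530 nm FRET emission ratio; % is set by controls: 0 for no effect and ±100 for the full control effect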). The conditions noted are these: ME-180 SIE beta-lactamase reporter, IL-6 stimulated, 5 h; at 7.69 µM (top of the series) unless noted. The method, boiled down: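 Reporter line: ME-180 cervical carcinoma, SIE-beta-lactamase. Treatment: compound with 40 pM IL-6, 5 hrs, 37 C, in low-serum OPTI-MEM with 10 mM HEPES pH 7.3. Detection: 460/530 nm fluorescence.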

The target of test [6] is Glucocorticoid receptor (Homo sapiens) (UniProt P04150). The test is described as follows: GR-GFP Redistribution (AID 450;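 active = compounds whose dose series gives a full or clear partial fitted curve of increased nuclear translocation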; note: potency is the fitted concentration of half-maximal effect). As to conditions: U2OS GR-GFP nuclear translocation, laser cytometry, 2 h.
For test [7] the target is unchanged. The test is described as follows: GR-EFC Redistribution (AID 451; calls by dose curve; note: potency is the fitted concentration of half-maximal effect). The conditions noted are these: CHO-K1 GR-EFC translocation, beta-gal luminescence, 2 h. The procedure, abridged: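 CHO-K1 cells expressing nuclear EA and GR-ED fragments of b-gal; compounds titrated up to 46 uM final, 2 h at 37 C. GR nuclear translocation read as complemented b-gal luminescence after 1 h RT detection.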

Test [8] addresses Mitogen-activated protein kinase 10 (Mus musculus) (UniProt Q61831). Kind of test: JNK3 AlphaScreen Assay (AID 530; active = well fitted curve in either direction with a large enough effect, not every such curve was filed as active;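 note: kinase came from lysate of stimulated human HepG2 cells; signal reports phosphorylation of biotinylated GST-cJun 1-79 at Ser73 with 10 µM ATP; % is set by controls: 0 for no effect and ±100 for the full control effect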). The conditions noted are these: JNK3 lysate, c-Jun phosphorylation; series mostly up to 57.1 µM. The method, boiled down: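 qHTS format: compounds tested as titrations against IL-1beta/TNF-alpha-activated HepG2 lysate JNK3 with biotin-GST-cJun substrate and 10 uM ATP at room temperature. Loss of anti-phospho-cJun AlphaScreen signal indicates inhibition.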
For orientation: Alpha assays give light when donor and acceptor beads are brought close together.

Test [9] addresses 3',5'-cyclic-AMP phosphodiesterase 4B (Homo sapiens) (UniProt Q07343). Kind of test: qHTS Assay for Inhibitors of PDE-IV (AID 607; active = well fitted activation curve with a large enough effect in the main read-out, with a control signal flat, not every such curve was filed as active; note: % of control where 0% means no effect). As to conditions: HEK293 ACTOne CNG channel cells, membrane potential fluorescence; series mostly up to 22.9 µM. The procedure, abridged:
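Cell-based read-out of cAMP via a modified cyclic nucleotide-gated channel and membrane potential dye (535/590 nm) in HEK293 cells expressing PDE4 endogenously. Compounds tested up to 22.9 uM final; 100 uM RO 20-1724 reference.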

A short description of test [10]: qHTS Assay for Lipid Storage Modulators (AID 1519; calls by dose curve). As to conditions: Drosophila S3 cells, BODIPY lipid droplet/cell ratio, laser cytometry, cells loaded with oleic acid; for activity change, negative = inhibition: at 57.5 µM (top of the series). The method, boiled down:
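Cells seeded at 5,000 per well were treated with compounds over a concentration series and loaded with oleic acid (400 uM, as added). Lipid droplet fluorescence (488 nm excitation, 500-530 nm channel) was read by laser-scanning cytometry and normalized to 20 uM Triacsin C.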

Test [11] has as its target Dual specificity protein kinase CLK4 (Homo sapiens) (UniProt Q9HAZ1). The test is described as follows: qHTS Assay for Inhibitors of CDC-like Kinase 4 (Kinase-Glo Assay) (AID 1770). Note: nearly all actives have a fitted effect of over 65% in size. Note: potency is the fitted concentration of half-maximal effect. As to conditions: recombinant Clk4, Kinase-Glo ATP depletion luminescence; series mostly up to 66.7 µM. The method, boiled down: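 Clk4 25 nM, RS peptide 100 uM, ATP 1 uM, pH 7.5 Tris, 10 mM MgCl2, 2.5 mM DTT; 4.5 h RT; ATP depletion read by Kinase-Glo luminescence.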
(Quantitative high-throughput screening tests each substance at several concentrations.)

The target is the same in test [12]. The test is described as follows: qHTS Assay for Inhibitors of CDC-like Kinase 4 (ADP-FP Assay) (AID 1795).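 Note: recombinant human CLK4 phosphorylating RS repeat peptide at 1 µM ATP; % is set by controls: 0 for no effect and ±100 for the full control effect; nearly all actives have a fitted effect of over 60% in size.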 The conditions noted are these: Transcreener ADP fluorescence polarization; series mostly up to 50 µM. The procedure, abridged: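 Kinase activity was followed as ADP output, converted from fluorescence polarization with a calibration curve. Reactions ran one hour at low ATP (1 uM) with RS peptide substrate.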

Test [13] addresses Ubiquitin carboxyl-terminal hydrolase 1 (Homo sapiens) (UniProt O94782). Kind of test: Inhibitors of USP1/UAF1: Pilot qHTS (AID 504865).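 Note: rhodamine fluorescence freed from ubiquitin-rhodamine substrate followed over time; top concentration of the series differs between compounds; % is set by controls: 0 for no effect and ±100 for the full control effect; nearly all actives have a fitted effect of over 35% in size.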 The conditions noted are these: purified USP1/UAF1, Ub-rhodamine cleavage fluorescence; series mostly up to 54.9 µM. The method, boiled down:
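Enzyme-free wells gave the negative control, while test wells held 1nM USP1/UAF1 preincubated with compound for 15 min at room temperature. Ub-Rho at 150nM final started the reaction, and fluorescence at 480/540 nm was recorded kinetically.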

Test [14] addresses Cytochrome P450 3A4 (Homo sapiens) (UniProt P08684). The test is described as follows: qHTS Assay for Activators of Cytochrome P450 3A4 (AID 885). Note: nearly all actives have a fitted effect of over 65% in size. The conditions noted are these: recombinant CYP3A4, Luciferin-PPXE luminescence, 60 min; series mostly up to 57.1 µM. The method, boiled down: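 Signal was normalized against complete inhibition by 57 uM ketoconazole. The reaction used 20nM CYP3A4 with 25uM Luciferin-PPXE, 10-min compound preincubation and a 60-min NADPH-supported step at RT.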

Test [15] in a line: qHTS Assay for Identification of Small Molecule Agonists for Hypoxia Response Element Signaling Pathway (AID 914; active = well fitted activation curve with a large enough effect in the signal ratio, with a control signal flat, not every such curve was filed as active; the % refers to the signal ratio; note: potency is the fitted concentration of half-maximal effect; for activation: % of control where 0% means no effect). The conditions noted are these: ME-180 (cervical carcinoma) HRE-bla reporter, beta-lactamase ratio, CoCl2, 17 h; activation: stronger effect = higher value. The method, boiled down:
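In Opti-MEM containing 0.5% dialyzed FBS and 10 mM HEPES, ME-180 HRE-bla cells received a compound titration and EC50 CoCl2. They were incubated 17 hours, then CCF4-loaded 2.5 hours at room temperature before ratio reading.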

Test [16] addresses Dual specificity protein kinase CLK4 (Homo sapiens) (UniProt Q9HAZ1). The test is described as follows: qHTS Assay for Inhibitors of CDC-like Kinase 4 (ADP-Glo Assay) (AID 1771). Note: nearly all actives have a fitted effect of over 70% in size. Note: potency is the fitted concentration of half-maximal effect. As to conditions: recombinant CLK4, ADP-Glo luminescence; series mostly up to 80 µM. The method, boiled down:
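Kinase reaction: Clk4 at 25 nM, RS repeat peptide substrate at 100 uM, ATP at 1 uM, 1 hr, room temperature. Product ADP detected as luciferase signal via ADP-Glo.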

The target in test [17] is Cytochrome P450 3A4 (Homo sapiens) (UniProt P08684). The test is described as follows: qHTS Assay for Inhibitors and Substrates of Cytochrome P450 3A4 (AID 884). Note: potency is the fitted concentration of half-maximal effect; nearly all actives have a fitted effect of over 50% in size. As to conditions: recombinant CYP3A4, Luciferin-PPXE luminescence; series mostly up to 57.1 µM. The procedure, abridged: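 20 nM human CYP3A4 with 25 uM Luciferin-PPXE (at KM) in 200 mM KPO4, preincubated 10 min with compound; NADPH regeneration started a 60 min RT reaction. Luciferin detected by luminescence, normalized to 57 uM ketoconazole as full inhibition.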

For test [18], the target named is Cytochrome P450 2C19 (Homo sapiens) (UniProt P33261). Kind of test: qHTS Assay for Inhibitors and Substrates of Cytochrome P450 2C19 (AID 899). Note: potency is the fitted concentration of half-maximal effect; nearly all actives have a fitted effect of over 60% in size. The conditions noted are these: recombinant CYP2C19, luciferin-H EGE luminescence; series mostly up to 57.1 µM. The method, boiled down:
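5 nM human CYP2C19 with 10uM Luciferin-H EGE (at KM) in 50mM KPO4, compound preincubated 10 min at 37C, then NADPH regeneration for 60 min at 37C. Luciferin read by luminescence after detection reagent; normalized to 57uM ketoconazole as full inhibition.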

[19] abbreviates: measured here: cell count channel max response.
Setting [20] is: measured here: lipid channel max response.

The structures appear in SMILES notation. Inconclusive results are not listed. Activity calls are given as the source filed them. Unless noted, calls come from the whole dose curve; as a rule, active = well fitted curve in the direction sought with a large enough effect; inconclusive = small, poorly fitted or top-dose-only effect, or another doubt; inactive = no such curve, though single readings can be large; an effect the other way counts as inactive or inconclusive.

Sequence of Cytochrome P450 3A4 (Homo sapiens) (P08684 whole entry, looked up): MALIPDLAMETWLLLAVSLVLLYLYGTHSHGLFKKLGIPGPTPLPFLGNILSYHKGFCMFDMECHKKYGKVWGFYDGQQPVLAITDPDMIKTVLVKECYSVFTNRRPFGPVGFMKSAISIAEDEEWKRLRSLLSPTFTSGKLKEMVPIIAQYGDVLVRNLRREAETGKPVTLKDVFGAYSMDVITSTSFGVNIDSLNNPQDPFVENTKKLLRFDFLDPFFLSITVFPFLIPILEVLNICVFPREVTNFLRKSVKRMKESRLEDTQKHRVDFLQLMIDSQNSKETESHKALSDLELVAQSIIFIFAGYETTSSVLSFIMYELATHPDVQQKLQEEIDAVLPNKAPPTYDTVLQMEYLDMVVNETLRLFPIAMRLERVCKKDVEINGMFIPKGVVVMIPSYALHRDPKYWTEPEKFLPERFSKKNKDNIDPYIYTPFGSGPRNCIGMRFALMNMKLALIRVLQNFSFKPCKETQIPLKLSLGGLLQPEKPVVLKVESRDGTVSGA
Sequence of Lysosomal acid glucosylceramidase (Homo sapiens) (P04062 whole entry, looked up): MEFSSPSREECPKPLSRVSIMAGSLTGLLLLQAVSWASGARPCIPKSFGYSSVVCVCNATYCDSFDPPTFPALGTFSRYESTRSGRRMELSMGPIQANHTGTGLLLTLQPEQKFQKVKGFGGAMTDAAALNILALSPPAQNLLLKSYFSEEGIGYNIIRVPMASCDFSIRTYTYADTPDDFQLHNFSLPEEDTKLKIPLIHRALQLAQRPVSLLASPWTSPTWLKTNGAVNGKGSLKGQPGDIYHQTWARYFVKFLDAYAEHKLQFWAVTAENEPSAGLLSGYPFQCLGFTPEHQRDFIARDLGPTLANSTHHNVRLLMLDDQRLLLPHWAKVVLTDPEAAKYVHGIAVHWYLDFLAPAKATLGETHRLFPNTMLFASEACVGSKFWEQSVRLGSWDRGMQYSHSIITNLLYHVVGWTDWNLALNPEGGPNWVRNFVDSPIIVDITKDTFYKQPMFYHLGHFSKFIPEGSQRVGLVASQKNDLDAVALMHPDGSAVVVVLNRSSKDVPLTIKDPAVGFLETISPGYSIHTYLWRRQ
Sequence of Glucocorticoid receptor (Homo sapiens) (P04150 whole entry, looked up, the tested form may be a part): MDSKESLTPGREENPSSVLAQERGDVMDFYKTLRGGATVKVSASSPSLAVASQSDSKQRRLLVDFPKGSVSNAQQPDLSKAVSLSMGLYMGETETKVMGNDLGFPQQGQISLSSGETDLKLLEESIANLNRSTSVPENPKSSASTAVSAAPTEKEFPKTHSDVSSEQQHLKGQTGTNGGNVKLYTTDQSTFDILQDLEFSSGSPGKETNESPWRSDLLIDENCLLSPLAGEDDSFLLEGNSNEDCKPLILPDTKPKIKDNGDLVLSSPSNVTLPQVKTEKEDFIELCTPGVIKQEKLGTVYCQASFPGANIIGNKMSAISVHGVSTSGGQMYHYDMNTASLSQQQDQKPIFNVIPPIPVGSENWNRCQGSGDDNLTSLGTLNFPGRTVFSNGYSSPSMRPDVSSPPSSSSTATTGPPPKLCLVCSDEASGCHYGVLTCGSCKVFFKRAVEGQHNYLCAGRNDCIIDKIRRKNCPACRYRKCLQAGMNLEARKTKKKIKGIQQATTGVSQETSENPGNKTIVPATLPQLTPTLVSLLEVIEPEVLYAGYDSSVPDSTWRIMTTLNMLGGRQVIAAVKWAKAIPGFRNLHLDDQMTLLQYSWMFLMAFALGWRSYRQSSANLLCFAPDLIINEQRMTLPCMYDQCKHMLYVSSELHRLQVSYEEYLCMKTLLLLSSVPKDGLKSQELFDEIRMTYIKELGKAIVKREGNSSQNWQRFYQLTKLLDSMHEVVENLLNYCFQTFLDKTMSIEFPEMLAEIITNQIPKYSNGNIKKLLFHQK
Sequence of Ubiquitin carboxyl-terminal hydrolase 1 (Homo sapiens) (O94782 whole entry, looked up): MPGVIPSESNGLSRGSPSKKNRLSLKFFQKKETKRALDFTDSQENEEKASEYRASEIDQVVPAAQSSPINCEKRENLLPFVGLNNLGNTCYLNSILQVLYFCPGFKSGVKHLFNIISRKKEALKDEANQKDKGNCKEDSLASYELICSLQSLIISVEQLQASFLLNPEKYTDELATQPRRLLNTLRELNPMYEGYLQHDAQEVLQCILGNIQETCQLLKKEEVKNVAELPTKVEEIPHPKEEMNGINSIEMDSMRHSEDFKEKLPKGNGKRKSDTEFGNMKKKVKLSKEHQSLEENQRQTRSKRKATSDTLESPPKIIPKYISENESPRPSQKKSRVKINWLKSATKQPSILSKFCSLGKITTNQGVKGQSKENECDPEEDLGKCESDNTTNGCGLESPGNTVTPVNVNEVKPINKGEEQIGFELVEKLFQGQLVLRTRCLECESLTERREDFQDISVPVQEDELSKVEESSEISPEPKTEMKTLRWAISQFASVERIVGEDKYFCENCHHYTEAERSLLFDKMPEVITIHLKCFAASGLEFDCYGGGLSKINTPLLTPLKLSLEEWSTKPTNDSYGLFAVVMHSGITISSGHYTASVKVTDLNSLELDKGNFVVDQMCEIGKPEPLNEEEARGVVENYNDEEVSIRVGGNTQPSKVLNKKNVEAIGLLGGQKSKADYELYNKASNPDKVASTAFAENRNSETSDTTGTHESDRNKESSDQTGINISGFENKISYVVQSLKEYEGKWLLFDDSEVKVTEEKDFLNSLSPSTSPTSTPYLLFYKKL
Sequence of Cytochrome P450 1A2 (Homo sapiens) (P05177 whole entry, looked up): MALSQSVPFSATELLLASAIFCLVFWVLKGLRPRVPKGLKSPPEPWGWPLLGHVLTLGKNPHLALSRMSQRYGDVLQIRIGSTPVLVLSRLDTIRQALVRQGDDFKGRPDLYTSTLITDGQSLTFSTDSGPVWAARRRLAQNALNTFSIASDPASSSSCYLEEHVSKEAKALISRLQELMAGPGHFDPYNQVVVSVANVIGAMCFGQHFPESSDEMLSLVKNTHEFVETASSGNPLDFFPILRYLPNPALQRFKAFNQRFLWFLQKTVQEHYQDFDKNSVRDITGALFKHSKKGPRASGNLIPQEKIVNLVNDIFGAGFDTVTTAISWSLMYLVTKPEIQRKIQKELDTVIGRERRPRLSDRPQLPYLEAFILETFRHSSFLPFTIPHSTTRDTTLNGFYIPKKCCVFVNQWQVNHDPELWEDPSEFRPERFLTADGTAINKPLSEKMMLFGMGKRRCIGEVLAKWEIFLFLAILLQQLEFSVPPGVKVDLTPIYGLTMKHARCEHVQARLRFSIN
Sequence of Dual specificity protein kinase CLK4 (Homo sapiens) (Q9HAZ1 whole entry, looked up): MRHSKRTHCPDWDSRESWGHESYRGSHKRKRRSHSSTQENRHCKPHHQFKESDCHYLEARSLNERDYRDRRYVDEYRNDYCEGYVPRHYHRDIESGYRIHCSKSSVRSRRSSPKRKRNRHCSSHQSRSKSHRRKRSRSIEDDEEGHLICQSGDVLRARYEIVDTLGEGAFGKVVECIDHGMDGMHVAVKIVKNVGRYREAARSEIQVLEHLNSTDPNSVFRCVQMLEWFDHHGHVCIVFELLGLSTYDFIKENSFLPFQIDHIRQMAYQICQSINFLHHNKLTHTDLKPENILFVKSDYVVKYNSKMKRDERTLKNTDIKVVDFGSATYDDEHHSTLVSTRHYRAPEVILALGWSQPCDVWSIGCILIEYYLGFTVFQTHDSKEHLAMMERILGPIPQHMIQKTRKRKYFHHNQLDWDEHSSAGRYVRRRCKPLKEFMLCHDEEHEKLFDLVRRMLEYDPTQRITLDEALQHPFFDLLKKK
Sequence of 3',5'-cyclic-AMP phosphodiesterase 4B (Homo sapiens) (Q07343 whole entry, looked up): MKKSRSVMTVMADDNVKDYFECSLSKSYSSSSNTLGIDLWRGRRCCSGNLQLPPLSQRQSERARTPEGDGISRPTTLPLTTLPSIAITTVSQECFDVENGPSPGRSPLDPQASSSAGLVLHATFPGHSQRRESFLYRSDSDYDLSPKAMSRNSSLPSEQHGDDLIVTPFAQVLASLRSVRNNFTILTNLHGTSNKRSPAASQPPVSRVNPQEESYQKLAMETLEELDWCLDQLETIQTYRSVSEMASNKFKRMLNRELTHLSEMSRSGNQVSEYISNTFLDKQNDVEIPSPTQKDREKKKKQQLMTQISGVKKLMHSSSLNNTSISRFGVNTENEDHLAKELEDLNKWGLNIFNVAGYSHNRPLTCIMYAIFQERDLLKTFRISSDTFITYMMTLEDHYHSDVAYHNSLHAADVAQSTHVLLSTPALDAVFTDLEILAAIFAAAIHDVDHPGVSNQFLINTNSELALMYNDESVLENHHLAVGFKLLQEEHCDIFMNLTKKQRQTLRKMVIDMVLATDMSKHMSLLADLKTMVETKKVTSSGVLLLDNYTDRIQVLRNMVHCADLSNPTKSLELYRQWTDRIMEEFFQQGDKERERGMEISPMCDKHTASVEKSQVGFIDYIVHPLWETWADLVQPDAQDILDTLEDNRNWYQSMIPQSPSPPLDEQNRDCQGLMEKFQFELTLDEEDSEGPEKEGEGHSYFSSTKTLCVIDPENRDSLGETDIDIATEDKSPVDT
Sequence of Cytochrome P450 2C19 (Homo sapiens) (P33261 whole entry, looked up): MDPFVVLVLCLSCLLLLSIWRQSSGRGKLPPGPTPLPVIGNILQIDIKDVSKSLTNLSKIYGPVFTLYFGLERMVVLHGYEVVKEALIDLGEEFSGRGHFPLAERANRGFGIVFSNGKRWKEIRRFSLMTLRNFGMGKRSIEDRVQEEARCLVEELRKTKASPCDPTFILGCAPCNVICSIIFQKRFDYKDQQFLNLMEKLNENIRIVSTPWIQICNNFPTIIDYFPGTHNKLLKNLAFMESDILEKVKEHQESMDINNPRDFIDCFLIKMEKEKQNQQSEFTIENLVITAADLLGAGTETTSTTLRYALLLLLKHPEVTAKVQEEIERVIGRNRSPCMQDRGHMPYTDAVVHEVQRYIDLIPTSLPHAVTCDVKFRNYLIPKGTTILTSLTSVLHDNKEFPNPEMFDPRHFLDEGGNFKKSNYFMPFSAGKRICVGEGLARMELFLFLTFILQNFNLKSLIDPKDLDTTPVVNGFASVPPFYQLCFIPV

Consider `CN1CCN(c2ncc3nc(-c4cccc(C#N)c4)c(=O)n(CCC#N)c3n2)CC1`, for which the Potency in test [1] was > 11.4 µM (inactive); in [6] it was > 9.22 µM (inactive); in test [7], > 46 µM (inactive). The activity change, negative = inhibition was -12.4% (inactive) in [2], 17.8% (inactive) in test [4] and 4.89% (inactive) in test [10]. Also, the Potency result in test [3], in test [8], in [9], in [11], in test [12] and in [13] was “inactive” each time. For the same compound, the activity, negative = inhibition in test [5] was 19.4% (inactive). Further, the max response in [10] (setting [19]) was -1.32%; in test [10] (setting [20]) it was 1.31%.

On to `COc1ccc(-n2c(=O)c(-c3cn(C)c4ccccc34)nc3cnc(N4CCNCC4)nc32)cc1`, for which the values for the activity change, negative = inhibition in test [2] and in test [10] were 26.2% (inactive) and 7.55% (inactive), respectively. The Potency in [3] was 15.8 µM (active); in [6], > 9.22 µM (inactive); in [7], > 46 µM (inactive); in [15], 3.16 µM (active). Further, the Potency entry in [9], in test [14], in [11], in test [16], in test [12] and in test [13] was “inactive” each time. In addition, the max response in test [10] (setting [19]) worked out at 16.8%; in [10] (setting [20]), 26.4%.

With `COc1ccc(CNc2ncnc3ccc(-c4ccc(N(C)C)cc4)cc23)c(OC)c1`, the Potency in [3] was 2.51 µM (active); in test [6], > 46 µM (inactive); in test [7], > 46 µM (inactive); in test [17] it was 3.98 µM (active); in [18], 3.98 µM (active). Moreover, the activity, negative = inhibition in [5] was -9.37% (inactive). Moreover, the Potency entry in test [9], in [14], in test [11], in test [12] and in [13] was “inactive” in each case. The activity change, negative = inhibition in test [10] is 3.77% (inactive). Moreover, the max response in test [10] (setting [19]) was -26.6%; in test [10] (setting [20]), -24.8%.

As for `CN1CCN(c2ncc3nc(-c4cc(F)cc(F)c4)c(=O)n(CCC#N)c3n2)CC1`, the Potency is > 11.4 µM (inactive) in test [1]; 15.8 µM (active) in [3]; > 9.22 µM (inactive) in [6]; > 46 µM (inactive) in [7]; 3.16 µM (active) in [15]. Also, the Potency result in test [8], in test [9], in test [14], in [11], in test [16] and in test [13] was “inactive” throughout. Besides, in [10], the activity change, negative = inhibition is 1.36% (inactive). In addition, the values for the max response in test [10] (setting [19]) and in test [10] (setting [20]) were 25.2% and 26.1%, respectively.

On to `CN1CCN(c2ncncc2-c2ccccc2Cl)CC1`, for which the Potency in test [1] was > 11.4 µM (inactive); in test [3], 2.51 µM (active); in test [7], > 46 µM (inactive); in [17] it was 1.58 µM (active). Further, the activity change, negative = inhibition was -12.3% (inactive) in [2] and -1.74% (inactive) in [10]. In test [5], the activity, negative = inhibition was -1.1% (inactive). For the same compound, the Potency result in test [8], in test [9], in test [14], in test [11], in test [12] and in test [13] was “inactive” in each case. In addition, the activation in test [15] is 4.87% (inactive). Also, the values for the max response in test [10] (setting [19]) and in test [10] (setting [20]) were 8.31% and 3.53%, respectively.

Take `N#Cc1cccc(-c2ccc3ncnc(NCCN4CCOCC4)c3c2)c1`: the Potency is > 11.4 µM (inactive) in [1]; > 46 µM (inactive) in [6]; > 46 µM (inactive) in test [7]; 12.6 µM (active) in [11]; 8.91 µM (active) in test [16]. The activity change, negative = inhibition in [2] was 1.43% (inactive); in test [4], 19.4% (inactive); in [10], 4.75% (inactive). Moreover, the Potency entry in test [8], in test [9] and in test [13] was “inactive” each time. Moreover, the max response is 5.88% in test [10] (setting [19]) and 7.51% in test [10] (setting [20]).

Values taken from PubChem BioAssay (NCATS).
